Source: PubChem
An excerpt weighted towards active compounds, which were near 7.3% of everything screened.
p53 reactivator: re-activators of mutant p53. H1299 p53-A138V BP100-luciferase reporter, luminescence, 24 h. Potency, µM (top dose mostly 92.2 µM), most hits filed as activators. actives 0.063% (n = 320,000). AID 504706; note: nearly all actives have a fitted effect of over 45% in size
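H1299 (p53-null), stable ts p53-A138V + BP100-Luc; 1000 cells/well, Opti-MEM/10% FBS; cpd 4 pt, 1:5; 24 h, 37 deg C, 5% CO2; detection reagent 10 min RT; luminescence.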
NPC1 promoter act: activates the NPC1 promoter. Huh7 NPC1 promoter luciferase reporter, 24 h. Potency, µM (highest dose often 9.22 µM), actives largely listed as activators. actives 2.4% (n = 320,000); note: nearly all actives have a fitted effect of over 60% in size
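In 1536-well qHTS, Huh7 cells harboring an NPC1 promoter–luciferase construct received compound for 24 h; activation was quantified by luminescence following luciferase reagent addition.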
SMN2 splice up: SMN2 splice variant enhancement | actives 2.8% (n = 210,000) | Potency, µM (series often up to 46.1 µM), most hits filed as activators | HEK293 SMN2-luciferase splicing reporter, luminescence, 30-36 h; note: nearly all actives have a fitted effect of over 55% in size
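qHTS luciferase splicing reporter: luminescence rises when SMN2 exon 7 is included in transfected HEK293 cells. Compound exposure lasted 30-36 h at 37C, with 4.5 mM final sodium butyrate as control, followed by a ONE-Glo read.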
Rab9 prom act: activates the Rab9 promoter. Huh7 Rab9 promoter-luciferase reporter, luminescence, 24 h. Potency, µM (doses to about 9.22 µM), actives largely listed as activators. actives 2.8% (n = 320,000). AID 485297; note: nearly all actives have a fitted effect of over 60% in size
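Luminescence from Amplite-detected luciferase (10 minutes, ambient) reports Rab9 promoter activation. Before that, stable Rab9-luciferase Huh7 cells (1500/well, reduced-serum OP-MEM I plus 10% FBS) were exposed to compound for 24 hours at 37C.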
FLuc counter: firefly luciferase modulation, counter-screen for miR-21 project | actives 6.9% (n = 360,000) | purified FLuc, Km substrates, luminescence inhibition | AID 588342 | P08659 | Potency, µM (series often up to 57.5 µM), usual class: inhibitors; note: nearly all actives have a fitted effect of over 55% in size
Target sequence (P08659 whole entry, looked up): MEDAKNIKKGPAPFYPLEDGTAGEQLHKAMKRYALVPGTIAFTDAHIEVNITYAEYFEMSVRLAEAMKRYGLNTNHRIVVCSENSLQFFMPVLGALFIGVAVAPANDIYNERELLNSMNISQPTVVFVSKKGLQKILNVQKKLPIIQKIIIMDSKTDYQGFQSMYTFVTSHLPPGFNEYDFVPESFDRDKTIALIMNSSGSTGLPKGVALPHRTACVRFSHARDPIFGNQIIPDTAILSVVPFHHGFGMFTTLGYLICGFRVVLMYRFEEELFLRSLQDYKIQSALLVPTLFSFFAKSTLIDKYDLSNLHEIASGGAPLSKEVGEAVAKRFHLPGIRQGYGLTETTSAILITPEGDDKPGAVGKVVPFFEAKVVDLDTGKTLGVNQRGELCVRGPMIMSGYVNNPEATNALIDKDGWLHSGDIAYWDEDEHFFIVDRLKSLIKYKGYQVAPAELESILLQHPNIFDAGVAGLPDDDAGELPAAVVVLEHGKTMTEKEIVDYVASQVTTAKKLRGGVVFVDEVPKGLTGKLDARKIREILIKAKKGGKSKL
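Biochemical qHTS of compounds, final roughly 60 µM downward over six points, against 10 nM purified firefly luciferase using Km concentrations of substrates (10 uM D-luciferin, 10 uM ATP) in Tris acetate pH 7.5 buffer; luminescence output.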
ELG1 genotoxic: induces genotoxicity in HEK293T cells with luciferase-tagged ELG1; HEK293T ELG1-luciferase reporter, luminescence, 16 h; Potency, µM (doses to about 46 µM), most hits filed as activators; actives 1.3% (n = 330,000); AID 504466; note: nearly all actives have a fitted effect of over 60% in size
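HEK293T cells expressing luciferase-tagged ELG1 were treated with compound or DMSO for 16 hr at 37°C. Luciferase activity was then read after 30 min with ONE-Glo at room temperature; rising signal flags genetic stress.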
A number is an active result; . = inactive; ? = inconclusive; / = not tested or not shown; [ ] = dose if it differs, or a comment. Calls come from the whole dose curve; as a rule, active = well fitted curve in the direction sought with a large enough effect; inconclusive = small, poorly fitted or top-dose-only effect, or another doubt; inactive = no such curve, though single readings can be large; an effect the other way counts as inactive or inconclusive.

SMILES	p53 reactivator	NPC1 promoter act	SMN2 splice up	Rab9 prom act	FLuc counter	ELG1 genotoxic
Cn1ccnc1SCC(=O)Nc1ccc2nc(SCC(=O)NC3CC3)sc2c1	?	?	.	?	19µM	13µM
Cc1ccc(N2CCN(C(=O)c3cn(C)c4ccc(S(=O)(=O)N5CCCC5)cc4c3=O)CC2C)cc1 (stereo not drawn)	/	/	.	/	.	/
Cc1ccc(CSc2nc3cccnc3n2Cc2ccc(C(=O)NCc3cccs3)cc2)cc1	/	/	/	/	0.95µM	/
Cc1cc(-c2ccc(C)c(S(=O)(=O)N(C)c3ccc(C)c(C)c3)c2)on1	/	/	/	/	.	/
CCCOc1ccc2[nH]c(C(=O)N/N=C/c3cc(OC)c(OC)c(OC)c3)cc2c1	.	.	/	.	13µM	.
CCc1nnc(NC(=O)CSc2ccc(-c3nc4ccc(C)cc4[nH]3)cn2)s1	.	2.8µM	/	3.2µM	1.7µM	13µM
OC[C@H]1OC(Nc2ccc(N=Nc3ccccc3)cc2)[C@@H](O)[C@@H](O)[C@@H]1O (stereo partly drawn)	.	?	/	?	?	?
Cc1oc(-c2ccc(Cl)cc2)nc1CSc1nnc(C)n2c1cc1sccc12	/	/	/	/	.	/
CSc1nc(N)nc(-c2cccs2)c1C#N	.	.	.	.	?	.
CCCCN1CCc2c([nH]c3ccc(C)cc23)C1=O	.	2.8µM	?	3.5µM	2.4µM	.
CCN(CC1CCCO1)C(=O)c1cc(COc2cc(C)c(Cl)c(C)c2)on1 (stereo not drawn)	/	3.16µM	/	2.24µM	13.5µM	?
CC(C)CCNC(=O)NC(=O)CSc1nnc(-c2ccccc2Br)o1	.	.	.	.	.	.
NC(=O)/C(=C/c1ccc2c(c1)OCO2)NC(=O)c1ccco1	.	.	.	.	.	.
O=C(Nc1cc(-c2ccccc2)[nH]n1)c1ccccc1F	.	1.8µM	/	1.4µM	8.5µM	?
O=C(N/N=C/C(Br)=C/c1ccccc1)c1ccc([N+](=O)[O-])cc1	.	.	/	.	.	.[9.26 µM]
Cc1cc(NC(=O)CSc2nnc(-c3cccc(Cl)c3)o2)no1	.	.	/	.	.	.
CC(=O)c1cc2c(cc1NC(=O)c1cnn(-c3ccc(C)cc3)c1-n1cccc1)OCO2	/	/	/	/	.	/
Cc1ccc(O)c(-c2cc(-c3ccccc3F)[nH]n2)c1	?	.	11µM	.	13µM	11µM
O=C(CN1C(=O)C2CCCCN2c2ccc(C(=O)N3CCCC3)cc21)NCc1ccccc1 (stereo not drawn)	/	/	/	/	.	/
CCC(=O)Nc1cc(C(=O)OCC(=O)c2ccccc2Cl)ccc1C	.	?	/	3.5µM	8.5µM	?
CCS(=O)(=O)N1CCc2cc(C(=O)Nc3ccc(OC)c(Cl)c3)ccc21	/	/	/	/	.	/
O=[N+]([O-])c1ccc(Sc2cccc[n+]2[O-])c2nonc12	.	.	/	.	4.8µM	.
O=C(Nc1nc2ccccc2[nH]1)c1cccc(F)c1	.	?	/	?	3.01µM	2.91µM
CCc1ccc(O)c(-c2cc(C(=O)Nc3cccnc3)[nH]n2)c1	?	1.6µM	/	2.2µM	11µM	?
Cc1ccc(-c2csc(NC(=O)C3=COCCO3)n2)cc1	?	?	14µM	2.8µM	15µM	?
SMILES	p53 reactivator	NPC1 promoter act	SMN2 splice up	Rab9 prom act	FLuc counter	ELG1 genotoxic
O=C(C1CCN(S(=O)(=O)c2ccccc2F)CC1)N1CCc2ccccc21	.	.	/	.	.	.
O=C(N/N=C/c1cc([N+](=O)[O-])ccc1O)C1CC1	.	.	/	.	.	.
CC(=O)Nc1ccc(/C=C/c2ccc3cccc([N+](=O)[O-])c3n2)cc1	.	.	/	.	?	.
COc1ccc(-c2nnc(-c3cccs3)o2)cc1OC	?	2.8µM	.	3.2µM	8.5µM	14µM
CCn1c(C(=O)Nc2c(C)cccc2C)cc2sc(Cl)cc21	/	/	.	/	.	/
COC(=O)c1sc(-c2ccc(C(C)(C)C)cc2)cc1NC(=O)COCC(=O)O	.	.	/	.	3.8µM	.
O=C(N/N=C/c1cc2c(cc1Cl)OCO2)c1ccc2c(c1)OCCO2	.	.	/	.	7.6µM	.
O=C(Cc1sc(Nc2ccccc2)nc1-c1ccccc1)NCc1ccccn1	.	?	13µM	?	19µM	?
